Giardia FBPA inh = blocks Giardia fructose-bisphosphate aldolase activity | purified Giardia FBPA | Potency, µM (top dose mostly 59.6 µM), most hits filed as inhibitors | 290,000 compounds, 0.71% hits; further: nearly all actives have a fitted effect of over 55% in size
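40 nM FBPA preincubated 10 min at RT with compound (up to 57.5 uM final), then substrate plus GAPDH/TPI/NAD/arsenate coupling and diaphorase/resazurin added. Fluorescence read after 20 min at RT, 525/598 nm.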
NS1 function inh = inhibitors of influenza NS1 protein function; Potency, µM (doses to about 46.1 µM); AID 2326; 270,000 compounds, 0.4% hits; calls by dose curve; further: actives are rising curves; nearly all actives have a fitted effect of over 50% in size
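In this qHTS, NS1 from influenza A is expressed in budding yeast, where it slows growth. Cells are switched from glucose to 2% galactose medium (pH 6.0, -URA), treated with compound, and growth recovery is read at OD600.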
Shiga inhibitor = inhibitors of Shiga toxin in Vero cells | inhibition, % at 38.7 µM | 290,000 compounds, 9.2% hits | Vero cells, Shiga toxin protein synthesis inhibition reporter | AID 2315; in the data active means inhibition mostly above about 28%, no sharp cut-off; inactive means mostly below about 43%
Cycloheximide cs = counter-screen for Shiga toxin inhibitors: cycloheximide protein synthesis inhibition | max response, % | cell reporter, cycloheximide protein synthesis inhibition counterscreen | 300,000 compounds, 12% hits | AID 2314; in the data active means max response mostly above about 13%, no sharp cut-off; inactive means mostly below about 14%; further: read at 38.3 µM for the half of the compounds with a filed dose
LmPK inhibitor = blocks Leishmania mexicana pyruvate kinase activity. purified LmPK, Kinase-Glo ATP luminescence, 1 h. Q27686. Potency, µM (highest dose often 57.5 µM), hits mostly inhibitors. 290,000 compounds, 0.37% hits. AID 1721
Target sequence (Q27686 whole entry, looked up): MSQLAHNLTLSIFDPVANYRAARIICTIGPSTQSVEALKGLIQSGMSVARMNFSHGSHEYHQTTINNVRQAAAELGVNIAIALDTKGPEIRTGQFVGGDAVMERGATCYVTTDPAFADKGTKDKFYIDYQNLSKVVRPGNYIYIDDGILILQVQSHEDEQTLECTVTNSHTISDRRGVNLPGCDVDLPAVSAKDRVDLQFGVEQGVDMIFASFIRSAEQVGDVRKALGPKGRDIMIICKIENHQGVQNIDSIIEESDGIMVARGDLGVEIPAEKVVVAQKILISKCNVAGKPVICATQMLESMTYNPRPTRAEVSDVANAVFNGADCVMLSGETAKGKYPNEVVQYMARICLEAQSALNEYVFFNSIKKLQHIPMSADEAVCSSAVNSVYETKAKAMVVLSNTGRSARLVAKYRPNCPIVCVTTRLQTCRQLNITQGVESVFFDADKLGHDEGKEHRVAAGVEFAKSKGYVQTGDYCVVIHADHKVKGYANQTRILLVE
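qHTS format; LmPK 0.1 nM; substrates PEP 0.5 mM and ADP 0.1 mM. One-hour room-temperature incubation, then coupled luciferase luminescence; 0.5 nM enzyme wells mark activation.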
Of the large screens only hits and unclear results are named; the others gave an inactive call; ! = a repeat was not active. An excerpt weighted towards active compounds, which were near 14% of everything screened. Unless noted, the call rests on the fitted dose curve; in most records, active means well fitted curve in the direction sought with a large enough effect; inconclusive means small, poorly fitted or top-dose-only effect, or another doubt; inactive means no such curve, though single readings can be large; an effect the other way counts as inactive or inconclusive.

COc1ccsc1NC(=O)OCc1ccc(Cl)cc1	Shiga inhibitor 44.0, Cycloheximide cs 36.7
C/C(=N\NC(=O)c1cccs1)c1c(O)cc(C)oc1=O	Shiga inhibitor 84.1, Cycloheximide cs 51.1 (no result: Giardia FBPA inh)
Cn1cccc1C(=O)N1CCC2(CCCN(c3ccc(-c4ccccc4)cc3)C2)CC1	none (no result: NS1 function inh, Shiga inhibitor, Cycloheximide cs, LmPK inhibitor)
COc1ccccc1CC(=O)NCC1CCCO1 (stereo unspecified)	none
CCc1ccc(N2CCN(S(=O)(=O)CC34CCC(CC3=O)C4(C)C)CC2)cc1 (stereo unspecified)	none
N#CCCn1c(=O)c(-c2cccc(C#N)c2)nc2cnc(Oc3cccc(Cl)c3)nc21	none (no result: NS1 function inh, Shiga inhibitor, Cycloheximide cs, LmPK inhibitor)
COCCNC(=S)N(CCc1c(C)[nH]c2ccccc12)Cc1cccnc1	none
CCc1cc2c(nc1CC)CCN(CC/C(C)=N/O[C@@H](C)CN1CCCc3nc(C)c(C)cc31)C2	none (no result: NS1 function inh, Shiga inhibitor, Cycloheximide cs, LmPK inhibitor)
CCOC(=O)c1snc(-c2ccc(F)cc2)c1N	Shiga inhibitor 103, Cycloheximide cs 35
CN(c1ccccc1)S(=O)(=O)c1ccc(NC(=O)c2cccs2)cc1	none
CC1CCC(=O)N(CCOc2ccccc2)CC1 (stereo unspecified)	Shiga inhibitor 58, Cycloheximide cs 39
Cc1ccc(NC(=O)Nc2ccc(F)cc2)cc1Cl	Shiga inhibitor 78, Cycloheximide cs 32
C=CCOc1ccc(/C=C2\SC(=S)N(NS(=O)(=O)c3ccc(C)cc3)C2=O)cc1	Giardia FBPA inh inconclusive
CCOc1ccc(/C(O)=C2/C(=O)C(=O)N(CCN(CC)CC)C2c2cccs2)cc1 (stereo unspecified)	Shiga inhibitor 50.6, Cycloheximide cs 43.3
C/C=C/c1ccc(OCC(=O)OCC)c(OC)c1	Cycloheximide cs 13.6
O=C(OCC1OC(OC(=O)c2cc(O)c(O)c(OC(=O)c3cc(O)c(O)c(O)c3)c2)[C@@H](OC(=O)c2cc(O)c(O)c(OC(=O)c3cc(O)c(O)c(O)c3)c2)C(OC(=O)c2cc(O)c(O)c(OC(=O)c3cc(O)c(O)c(O)c3)c2)C1OC(=O)c1cc(O)c(O)c(OC(=O)c2cc(O)c(O)c(O)c2)c1)c1cc(O)c(O)c(OC(=O)c2cc(O)c(O)c(O)c2)c1 (stereo partly specified)	Giardia FBPA inh 3.5µM (no result: NS1 function inh, Shiga inhibitor, Cycloheximide cs, LmPK inhibitor)
C=CCOc1ccc2c(=O)n(C)c3ccccc3c2c1	none (no result: NS1 function inh, LmPK inhibitor)
CCOP(=O)(Oc1ccccc1)c1c([N+](=O)[O-])cc(C(F)(F)F)cc1[N+](=O)[O-] (stereo unspecified)	none
c1ccc2c(COn3nnc4ccccc43)cccc2c1	Shiga inhibitor 87, Cycloheximide cs 54
CCCc1cc2c(=O)c(-c3ccc4c(c3)OCCO4)coc2cc1OC(=O)c1ccco1	Shiga inhibitor 98, Cycloheximide cs 30
CCCCSc1nc(CCC)cc(=O)[nH]1	none
CCOc1ccccc1C(=O)N[C@H](C(=O)OCc1cc(=O)oc2cc(C)ccc12)C(C)C	Cycloheximide cs 26
NS(=O)(=O)c1ccc(Nc2nc(-c3cccc([N+](=O)[O-])c3)cs2)cc1	none (no result: NS1 function inh)
COc1ccc(C2CC(O)(c3ccccc3)Oc3cc(OC)c(OC)c(OC)c32)cc1 (stereo unspecified)	Giardia FBPA inh inconclusive, Cycloheximide cs 19.6!
Cc1cc(C)nc(NS(=O)(=O)c2ccc(N/C=C\C(=O)c3ccc(Cl)cc3)cc2)n1	NS1 function inh inconclusive
CC1=C/C(=N\NC(=S)NCCc2ccccc2)CC(C)(C)C1	Shiga inhibitor 82.1, Cycloheximide cs 22.5
COc1ccc(C(=O)Nc2cccc(/C(C)=N/NC(=O)c3ccc([N+](=O)[O-])c(C)c3)c2)cc1OC	none
O=c1[nH]c(Nc2nc3ccccc3o2)nc2c1CCCC2	Shiga inhibitor 76, Cycloheximide cs 39
COc1ccc(OCc2nc3ccccc3n2C(C)C)cc1	none
CNC(=O)C(=O)Nc1nc(C23CC4CC(CC(C4)C2)C3)cs1	Cycloheximide cs 15.7
CC(C)(C)c1ccc(C(=O)c2c[nH]c(C(=O)NCc3cccnc3)c2)cc1	Cycloheximide cs 20
CCc1sc(NC(=O)COC)nc1-c1ccccc1	none
O=C(CN1CCc2ccccc2C1)Nc1cccc(S(=O)(=O)N2CCCC2)c1	Giardia FBPA inh inconclusive (no result: NS1 function inh)
O=C(c1noc2c1CCCCC2)N1CCOCC1	none
Cn1cccc1CC(=O)N/N=C/c1ccc(C(C)(C)C)cc1	Shiga inhibitor 54, Cycloheximide cs 22
CC(=O)Oc1ccc(C23CC4CC(CC(C4)C2)C3)cc1C(=O)O	Shiga inhibitor 37
O=C(Nc1ccn(Cc2ccccc2)n1)c1ccc(F)cc1	Shiga inhibitor 85.0, Cycloheximide cs 45.0
COc1ccc(-c2nc3ccccc3c(=O)o2)cc1	Cycloheximide cs 13.0, LmPK inhibitor 17.8µM
Cc1onc(-c2ccccc2Cl)c1C(=O)Nc1nc2ccc(S(C)(=O)=O)cc2s1	none
COc1cccc(N/C=C/C(=O)c2ccc(OC)c(OC)c2)c1	Shiga inhibitor 45.9, Cycloheximide cs 27.1
COc1ccc(NC(=O)C2CCN(C(=O)[C@@H]3Cc4ccccc4CN3)CC2)cc1	Cycloheximide cs 33
Cc1cc(C)nc(/N=c2/ssnc2Cl)c1	Giardia FBPA inh inconclusive
CCn1cc(C(=O)Nc2ccc(C)c([N+](=O)[O-])c2)cn1	Shiga inhibitor active
COc1ccc(NC(=O)c2cccc(N3C(=O)C4C5C=CC(C5)C4C3=O)c2)cc1Cl (stereo unspecified)	none (no result: Giardia FBPA inh)

Screens: PubChem, National Center for Advancing Translational Sciences (NCATS)
